Hits are enriched below; roughly 2.7% of the tested compounds scored in any of these assays.
ATG4B inhibitor: blocks human ATG4B protease cleavage of LC3 substrate | Q9Y4P1 | ATG4B cleavage of LC3-PLA2, NBD-HPC fluorescence, 1 h | inhibition, % at 8.33 µM | 0.51% of 340,000 active; in the data active = inhibition above about 40%
F508del corr: correctors of CFTR F508del function in bronchial epithelial cells | CFBE cells, YFP halide quenching; stimulated with forskolin plus potentiator P3; % fluorescence drop versus neutral controls | activity (quench increase), % at 7.58 µM | 0.36% of 350,000 active | AID 720511;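 active = mean added fluorescence quench of at least 8% versus neutral control, with both replicates also reaching 8%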;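 also: cells transiently co-express mutant CFTR-F508del with the halide-sensitive YFP; corrector assay measuring rescue of mutant channel to the surface after 24 h compound exposure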
NRP1-CendR mod: NRP-1/CendR interaction modulation. inhibition, % at 25 µM. O14786. FAM-RPARPAR peptide binding to NRP-1, fluorescence polarization. 0.85% of 360,000 active. AID 602438;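 active = inhibition or corrected inhibition above about 18%, plus a signal ratio from 0.5 to 1.5, limit read from the data, passing the limit was not always enough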
SKN-1 inh: C. elegans SKN-1 inhibition | AID 624304 | C. elegans VP596 Pgst-4::GFP/RFP ratio, acrylamide-induced, 24 h | 0.49% of 360,000 active | inhibition, % at 21.8 µM;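 active = interference check ratio from 0.5 to 1.5 plus GFP to RFP signal ratio inhibition reaching or exceeding a fixed threshold, cut at about 30% in these data, passing the limit was not always enough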
MPTP inh: permeability transition pore inhibition; inhibition, % at 10 µM; isolated mouse mitochondria, Ca2+ swelling absorbance, 30 min; 1.4% of 360,000 active;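 active = inhibition of 50% or more, scaled per plate between neutral and stimulator controls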
Rh123 counter: Rhodamine 123 counter-screen of mitochondrial pore hits; shares compounds with MPTP inh; isolated mitochondria, membrane potential, Rhodamine 123 fluorescence; inhibition, % at 10 µM; 78% of 5,000 active; AID 624504; in the data active = inhibition above about 22%
MPTP abs DR: dose response confirmation of mitochondrial permeability transition pore inhibitors; 58% of 780 active; IC50, µM; isolated mitochondria swelling, absorbance; shares compounds with MPTP inh; in the data active = IC50 below about 20 µM
MPTP counter DR: active in counter-screen for permeability transition pore inhibitors; shares compounds with MPTP inh; 49% of 780 active; AID 651564; IC50, µM; isolated mitochondria counterscreen, fluorescence read-out; in the data active = IC50 below about 80 µM
Each line names hits and unclear results; the compound was inactive in the other large screens (follow-up assays come after a bar, where shown).

COc1cccc(NC(=O)N2CC(=O)N3[C@@H](CO)[C@@H](c4ccc(C#CC5CCCCC5)cc4)[C@@H]3C2)c1	none (no result: ATG4B inhibitor, NRP1-CendR mod, SKN-1 inh, MPTP inh)
Cc1cccc(N(O)C(=O)Nc2cccc(Cl)c2)c1	MPTP inh 64 | Rh123 counter 84
FC(F)(F)c1cnc(NNC(=S)Nc2ccc(Cl)cc2)c(Cl)c1	MPTP inh 100 (no result: F508del corr) | Rh123 counter 92
NC(=S)n1[nH]c(-c2ccc([N+](=O)[O-])cc2)c(N=Nc2ccc(Cl)cc2)c1=O	MPTP inh 106 (no result: F508del corr) | Rh123 counter 93
COc1cc(C)c(C2NC(=O)c3ccccc3N2)cc1C (stereo not given)	none
CC(C)NC(=O)N(C)C[C@@H]1Oc2cc(C#Cc3ccc(F)cc3)ccc2S(=O)(=O)N([C@@H](C)CO)C[C@@H]1C	none (no result: ATG4B inhibitor, NRP1-CendR mod, SKN-1 inh, MPTP inh)
Cc1nc(C)c(C(=O)NNS(=O)(=O)c2ccc3ccccc3c2)s1	MPTP inh 89 | Rh123 counter 62
CCCNC(=O)C[C@H]1CC[C@H]2[C@@H](COC[C@@H](O)CN2C(=O)CC)O1	none (no result: ATG4B inhibitor, NRP1-CendR mod, SKN-1 inh, MPTP inh)
CC1CCCN(C(=O)c2ccc(S(=O)(=O)N3CCC(c4nc5ccccc5s4)CC3)cc2)C1 (stereo not given)	none (no result: F508del corr)
Cc1[nH]nc(-c2ccc(O)cc2O)c1Oc1ccccc1	MPTP inh 56 | Rh123 counter 58
C[C@@H]1CN([C@@H](C)CO)C(=O)c2cccc(NC(=O)Nc3ccccc3)c2O[C@@H]1CN(C)Cc1ccc(-c2ccccc2)cc1	none (no result: ATG4B inhibitor, NRP1-CendR mod, SKN-1 inh, MPTP inh)
O=S(=O)(Nc1nc2ccccc2nc1Nc1ccc2c(c1)OCO2)c1ccc(F)cc1	MPTP inh 51 (no result: F508del corr) | Rh123 counter inactive | MPTP abs DR 4.1 | MPTP counter DR <2.5
O=C1CCCCN1CCC(=O)N1CCCC(Nc2ccccc2)C1 (stereo not given)	none
Cc1ccc([N+](=O)[O-])cc1N=Nc1c(-c2ccc([N+](=O)[O-])cc2)[nH]n(C(N)=S)c1=O	MPTP inh 99 (no result: F508del corr) | Rh123 counter 69
O=C(COC(=O)c1c(F)cccc1Cl)NC1CCCCC1	none
CC1(Oc2cccc(F)c2)CCN(Cc2ccc3ccccc3c2)C1 (stereo not given)	none (no result: ATG4B inhibitor)
O=S(=O)(Nc1cccnc1)c1ccc(C2CCCCC2)cc1	MPTP inh 104.0 (no result: F508del corr) | Rh123 counter 105.8
Cc1cc(NC(=O)Nc2cccc(Cl)c2)no1	none (no result: ATG4B inhibitor)
CC(=O)c1cccc(NC(=S)NCCc2ccc(Cl)cc2)c1	MPTP inh 83 | Rh123 counter 100
C=CCc1c(C)nc(-c2ccccc2)nc1Nc1ccccc1O	MPTP inh 59.5 | Rh123 counter 63.2
C/C=C/c1ccc([C@H]2[C@H](CO)N(C(C)=O)C23CN(S(C)(=O)=O)C3)cc1	none (no result: ATG4B inhibitor, NRP1-CendR mod, SKN-1 inh, MPTP inh)
Cc1occc1C(=O)N1CCCC(Nc2ccc(F)cc2)C1 (stereo not given)	none
C[C@H](CO)N1C[C@H](C)[C@@H](CN(C)C(=O)c2ccccc2)Oc2ncc(C3=CCCC3)cc2C1=O	none (no result: ATG4B inhibitor, NRP1-CendR mod, SKN-1 inh, MPTP inh)
C[C@@H]1CN([C@H](C)CO)C(=O)Cc2cc(NS(=O)(=O)c3ccccc3)ccc2O[C@H]1CN(C)Cc1ccc(C(=O)Nc2ccccc2N)cc1	none (no result: ATG4B inhibitor, NRP1-CendR mod, SKN-1 inh, MPTP inh)
CC(C)CC#Cc1cnc2c(c1)C(=O)N([C@@H](C)CO)C[C@H](C)[C@H](CN(C)C(=O)Cc1cccnc1)O2	none (no result: ATG4B inhibitor, NRP1-CendR mod, SKN-1 inh, MPTP inh)
COc1ccccc1C(=O)Nc1ccc(Oc2nnc(-c3ccc(C)cc3)c3ccccc23)cc1	none (no result: F508del corr)
COc1ccc(NC(=O)CN(c2ccc([N+](=O)[O-])cc2)S(=O)(=O)c2ccccc2)cc1	none (no result: F508del corr)
O=C(Nc1cc(Cl)cc(Cl)c1)C(c1ccccc1)N1CCCCC1 (stereo not given)	MPTP inh 83 (no result: F508del corr) | Rh123 counter 98
CS(=O)(=O)Nc1ccccc1C(=O)Nc1cc(Cl)cc(Cl)c1	MPTP inh 97 (no result: F508del corr) | Rh123 counter 83
N#CCc1ccc(NC(=O)Nc2cccc(Cl)c2)cc1	MPTP inh 90 (no result: F508del corr) | Rh123 counter 107
CCCNC(=O)N(C)C[C@H]1Oc2ncc(C#C[C@H](C)O)cc2C(=O)N([C@@H](C)CO)C[C@@H]1C	none (no result: ATG4B inhibitor, NRP1-CendR mod, SKN-1 inh, MPTP inh)
COc1ccccc1OCCCCCc1c(C)n[nH]c1C	none (no result: F508del corr)
COc1ccc2nc3cc(Cl)ccc3c(Nc3cc(CN4CCCC4)c(O)c(CN4CCCC4)c3)c2n1	MPTP inh 72 (no result: ATG4B inhibitor) | Rh123 counter inactive
Cn1c(NCc2c(O)ccc3ccccc23)nc2ccccc21	MPTP inh 50.7 (no result: F508del corr) | Rh123 counter 45.2
C[C@H](O)C#Cc1cnc2c(c1)C(=O)N([C@@H](C)CO)C[C@@H](C)[C@@H](CN(C)C(=O)Cc1ccncc1)O2	none (no result: ATG4B inhibitor, NRP1-CendR mod, SKN-1 inh, MPTP inh)
Cc1cc(NC(=O)Nc2ccc(F)c(Cl)c2)no1	MPTP inh 51 (no result: F508del corr) | Rh123 counter 85
Fc1ccc(NC(=S)Nc2ccccc2N2CCOCC2)cc1Cl	MPTP inh 100.2 | Rh123 counter 97.7
O=C(C[C@H]1CC[C@@H]2[C@H](COC[C@@H](O)CN2Cc2cc(F)ccc2F)O1)NCc1ccc(Oc2ccccc2)cc1	none (no result: ATG4B inhibitor, NRP1-CendR mod, SKN-1 inh, MPTP inh)
CCOc1ccccc1OCCCCCc1c(C)n[nH]c1C	MPTP inh 80.9 (no result: F508del corr) | Rh123 counter 47.1
COC(=O)C(NC(=O)c1ccc(F)cc1)(Nc1ncc(S(=O)(=O)c2ccc([N+](=O)[O-])cc2)s1)C(F)(F)F (stereo not given)	MPTP inh 90 (no result: F508del corr) | Rh123 counter 88
Clc1ccc(-c2nnc(CSc3nnc(-c4cccs4)n3Cc3ccccc3)o2)cc1	MPTP inh 92 | Rh123 counter 89
CCNC(=O)C1CCCc2c1[nH]c1ccc(Cl)cc21 (stereo not given)	none (no result: F508del corr)
Cc1nc(C(=O)Nc2ccccc2Cl)cc2c1[nH]c1ccccc12	MPTP inh 55 (no result: F508del corr) | Rh123 counter inactive | MPTP abs DR inactive | MPTP counter DR inactive
CCc1ccc(NC(=O)C2(c3ccccc3)CC2(Cl)Cl)cc1 (stereo not given)	MPTP inh 53 (no result: F508del corr) | Rh123 counter 72
CN(C)c1ccc(/C=C/c2ccc3c4ccccc4ccc3[n+]2-c2ccccc2)cc1	MPTP inh 154 | Rh123 counter 77
O=[N+]([O-])c1ccc(CN2CCN(c3ccccc3Cl)CC2)o1	none
C[C@@H]1CN([C@@H](C)CO)C(=O)Cc2cc(NC(=O)Nc3ccccc3)ccc2O[C@H]1CN(C)C(=O)Nc1ccccc1	none (no result: ATG4B inhibitor, NRP1-CendR mod, SKN-1 inh, MPTP inh)
CSc1nc(N)nc(SCC(=O)Nc2cccc(F)c2)c1C#N	MPTP inh 92.9 (no result: F508del corr) | Rh123 counter 87.5
Fc1ccc(NC(=S)NNc2ncc(C(F)(F)F)cc2Cl)c(F)c1	MPTP inh 94 | Rh123 counter 94
CO[C@@H]1CN(C)C(=O)c2cc(NC(=O)C3CC3)ccc2OC[C@H](C)N(C(=O)CN(C)C)C[C@@H]1C	none (no result: ATG4B inhibitor, NRP1-CendR mod, SKN-1 inh, MPTP inh)
CNC(=S)N/N=C/c1cccc(OCc2ccccc2F)c1	MPTP inh 69.6 | Rh123 counter 27.6
CC(C)(O)C#Cc1cccc(-c2nc(C(=O)O)cc3c2[C@@H](CCO)N(S(=O)C(C)(C)C)C3)c1 (stereo not given in full)	none (no result: ATG4B inhibitor, NRP1-CendR mod, SKN-1 inh, MPTP inh)
COc1ccc(Nc2nc3ccccc3nc2NS(=O)(=O)c2cccs2)cc1	MPTP inh 61.0 (no result: F508del corr) | Rh123 counter 63.7

Screening data: PubChem BioAssay, several laboratories
